# Results as given in the supplement of paper PMC3724861.
# The full list was thinned out, with hits kept by preference. How many sequences the whole screen found active is unknown.
# Test system: T1, Caupolican (Caup) homeodomain DNA-binding domain
# T1 sequence: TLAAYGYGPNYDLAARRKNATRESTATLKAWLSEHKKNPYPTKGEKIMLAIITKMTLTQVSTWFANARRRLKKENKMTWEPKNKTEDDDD
# Assay: PBM E-score (8-mer, recovered from the published 9-mer minima) (E-score (dimensionless, -0.5 to 0.5)); Drosophila protein; higher = stronger relative binding preference, active = 0.31 or more
# Protocol: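 Protein binding microarray (PBM): in vitro transcribed/translated Caupolican (Caup) homeodomain DNA-binding domain (residues 214-303) applied at 100 nM to a universal 8-mer PBM array (Agilent AMADID 015681). The 8-mer enrichment score (E-score, range -0.5 to 0.5) was computed, and each 9-mer score is the minimum E-score of its two constituent 8-mers. The E-score is the same for a 9-mer and its reverse complement; 0.31 is the stated binding threshold.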
row,Sequence,PBM E-score
1,ATATGTCA,0.305 (inactive)
2,ACGATGTC,0.261 (inactive)
3,AGTGTACG,0.152 (inactive)
4,GATCGCAC,0.0699 (inactive)
5,CAATAACA,0.238 (inactive)
6,ACTACATG,0.428 (active)
7,TCTTACAA,0.246 (inactive)
8,AGATGTTC,0.286 (inactive)
9,ATTGGGAG,-0.0672 (inactive)
10,AGTCATAA,0.146 (inactive)
11,CAGTGTTA,0.24 (inactive)
12,ACATCAAC,0.235 (inactive)
13,CCTTGTTC,0.24 (inactive)
14,ACGGACCC,-0.139 (inactive)
15,ACATGAAT,0.336 (active)
16,ACCCATCC,-0.0713 (inactive)
17,GTGTAGTA,0.357 (active)
18,ATGGCCCC,-0.175 (inactive)
19,CTTTGCTC,-0.0311 (inactive)
20,AGCTATAG,-0.0145 (inactive)
21,CACTGGAG,-0.159 (inactive)
22,AACAAACG,0.114 (inactive)
23,ACGACAGT,0.094 (inactive)
24,ATGTTGCC,0.121 (inactive)
25,AGTACCAA,0.128 (inactive)
26,CAAACACC,0.126 (inactive)

row,Sequence,PBM E-score
1,GACTTGCA,0.0909 (inactive)
2,GAGTTTAC,-0.00241 (inactive)
3,GTCCCTAA,-0.0722 (inactive)
4,ACATATAG,0.256 (inactive)
5,GTATACTA,0.16 (inactive)
6,CAAAGCGC,-0.207 (inactive)
7,GTTACGGA,0.0254 (inactive)
8,CCGTACAC,0.199 (inactive)
9,GAGCCTCA,-0.214 (inactive)
10,GTTTAATA,0.23 (inactive)
11,CTCAGCGA,-0.115 (inactive)
12,ACATGCTA,0.352 (active)
13,CATAACAA,0.308 (inactive)
14,ATATTCGC,0.0752 (inactive)
15,CAAACTGC,-0.0256 (inactive)
16,TACAATGA,0.266 (inactive)
17,AACGTGTG,0.111 (inactive)
18,AATGTTTC,0.143 (inactive)
19,ATGTAGTC,0.331 (active)
20,CGTTACAA,0.289 (inactive)
21,GTTAAACA,0.339 (active)
22,CATGTATC,0.408 (active)
23,AGTATACA,0.309 (inactive)
24,CCGTAACG,-0.1 (inactive)
25,GCAAGGTA,0.0505 (inactive)
26,ATAGGCCC,-0.176 (inactive)

row,Sequence,PBM E-score
1,GGATGCTA,-0.0509 (inactive)
2,AGGAACGC,-0.132 (inactive)
3,TATGTTGA,0.288 (inactive)
4,CTCATAAA,0.05 (inactive)
5,TGTGAACA,0.31 (active)
6,CGCGGGTC,-0.163 (inactive)
7,CCTCTGCC,-0.243 (inactive)
8,ACATGTAC,≥ 0.48 (active)
9,CAACATAA,0.295 (inactive)
10,ATAACACG,≥ 0.334 (active)
11,GAACACTA,0.103 (inactive)
12,CCTTTGTA,0.138 (inactive)
13,CAAACACG,0.315 (active)
14,CGTACACC,0.205 (inactive)
15,TCTACACA,0.157 (inactive)
16,GACATACA,0.389 (active)
17,ACGGGTTC,-0.0477 (inactive)
18,CTTGTTTA,0.254 (inactive)
19,ACATGCTG,0.332 (active)
20,CACAACAC,0.265 (inactive)
21,ATGTACCC,0.263 (inactive)
22,AGTTGTCG,0.235 (inactive)
23,ATTAACTC,0.0863 (inactive)
24,GCCCGTCC,-0.243 (inactive)
25,CTAGCGAG,-0.138 (inactive)
26,AACATCAG,0.231 (inactive)

row,Sequence,PBM E-score
1,CTGTCAAG,-0.017 (inactive)
2,TATTACAA,0.341 (active)
3,CGTGTAAG,0.333 (active)
4,CCAACATC,0.113 (inactive)
5,CGGGAACA,0.176 (inactive)
6,AGCACACG,0.042 (inactive)
7,AGCCGAAT,-0.0412 (inactive)
8,ATCATGAA,0.0136 (inactive)
9,ACAACACA,≥ 0.395 (active)
10,CCGTTTTC,-0.0987 (inactive)
11,AGAACACT,0.108 (inactive)
12,TAGAAATA,0.1 (inactive)
13,CTTTCCTA,-0.094 (inactive)
14,ATATGATG,0.183 (inactive)
15,CAAACATA,0.292 (inactive)
16,GAGTAATA,0.167 (inactive)
17,CATCCCTC,-0.0768 (inactive)
18,CGGGATCC,-0.132 (inactive)
19,CGCACAAC,0.0805 (inactive)
20,AAATGTCA,0.266 (inactive)
21,ACGTCACG,0.0623 (inactive)
22,AAGGTACC,-0.127 (inactive)
23,CTTTAGTC,-0.0734 (inactive)
24,AAGCACCG,-0.0685 (inactive)
25,CAAATAGG,-0.00893 (inactive)
26,ATGTTAGG,0.219 (inactive)

row,Sequence,PBM E-score
1,ATAGTCCG,0.00249 (inactive)
2,ATTGTATA,0.259 (inactive)
3,CCCAAGCA,-0.0938 (inactive)
4,AACACGAC,0.321 (active)
5,ACTAGAAG,0.00911 (inactive)
6,AATCGGTG,0.0507 (inactive)
7,AACAACGT,0.252 (inactive)
8,GTTACACA,0.339 (active)
9,AATCTAGT,0.0691 (inactive)
10,AACCATGG,0.0193 (inactive)
11,CTGACAGC,-0.0248 (inactive)
12,CGACGGAC,0.00364 (inactive)
13,ATATATCG,0.0746 (inactive)
14,AAACAACC,0.202 (inactive)
15,CGATGTAA,0.276 (inactive)
16,AGTAAGAA,0.06 (inactive)
17,AAGGTCTC,-0.0943 (inactive)
18,AGAACACA,≥ 0.317 (active)
19,AACACGAA,0.293 (inactive)
20,TTGATCAA,0.115 (inactive)
21,CGCCCCAG,-0.238 (inactive)
22,CATGCTGG,0.0451 (inactive)
23,ATTTTACA,0.305 (inactive)
24,ATTACATA,≥ 0.385 (active)
25,ATAAGGAA,0.0175 (inactive)
26,GATGACAC,0.219 (inactive)

row,Sequence,PBM E-score
1,ATGTATCA,0.321 (active)
2,CCTGTTCG,0.0935 (inactive)
3,CACATAAA,0.121 (inactive)
4,GTTGTGCA,0.0605 (inactive)
5,ACAGAAGA,0.101 (inactive)
6,ATTGCCCG,-0.0341 (inactive)
7,ACATGACG,0.297 (inactive)
8,CGACCCGA,-0.151 (inactive)
9,TCGTGAAA,0.00205 (inactive)
10,AGACTGTG,0.0481 (inactive)
11,GTTTACAA,0.343 (active)
12,AACGTGTC,0.257 (inactive)
13,AGGAGGAG,-0.188 (inactive)
14,GTGATGTA,≥ 0.383 (active)
15,TAATACAA,0.278 (inactive)
16,ACAACAAA,0.323 (active)
17,CTCGTACA,0.238 (inactive)
18,CAAACACA,0.265 (inactive)
19,ATGTGTAG,0.193 (inactive)
20,AGATCGGC,-0.152 (inactive)
21,ATATGTCG,0.302 (inactive)
22,GCCTTGTA,0.321 (active)
23,AACATGAA,0.387 (active)
24,AGCGAGCT,-0.108 (inactive)
25,CCGAGGGC,-0.267 (inactive)
26,AACAAGAT,0.334 (active)

row,Sequence,PBM E-score
1,CACTTCCG,-0.121 (inactive)
2,CATGTCTC,0.314 (active)
3,GCTGTGGA,-0.0809 (inactive)
4,ACTACCAA,0.167 (inactive)
5,TACCTTGA,0.0541 (inactive)
6,ATCGTACA,0.349 (active)
7,AGTACATA,0.381 (active)
8,ACATGCGT,0.346 (active)
9,TGGTCAAA,0.0685 (inactive)
10,CCAGAGAG,-0.172 (inactive)
11,ACTCTCGC,-0.115 (inactive)
12,ATGTAGCC,0.145 (inactive)
13,ATGTATAA,0.344 (active)
14,ACTCAGCA,0.0319 (inactive)
15,TCATATAA,0.184 (inactive)
16,CATGTACC,0.416 (active)
17,CAAGAACA,0.187 (inactive)
18,CGGTCTGA,-0.0584 (inactive)
19,ATTGTTTC,0.143 (inactive)
20,GATGTATA,0.295 (inactive)
21,ACGTAATC,0.155 (inactive)
22,GCCTGTAC,0.164 (inactive)
23,ATTACAAG,≥ 0.427 (active)
24,AGTATCTA,0.166 (inactive)
25,AACGATGG,-0.0529 (inactive)
26,TGCGACAA,0.148 (inactive)

row,Sequence,PBM E-score
1,ATCGTACG,0.133 (inactive)
2,GCATGGTA,0.166 (inactive)
3,AGACATCG,0.0873 (inactive)
4,CATTAACA,0.234 (inactive)
5,ACATACAT,0.427 (active)
6,CGATATAC,0.0606 (inactive)
7,CCTGTTTC,0.17 (inactive)
8,AATTGAGT,0.131 (inactive)
9,CACAAGAA,0.0855 (inactive)
10,TACATCAA,0.331 (active)
11,ACAAATGT,≥ 0.311 (active)
12,CCGATGCG,-0.173 (inactive)
13,CCATGCAC,-0.0759 (inactive)
14,ATGACAAC,0.375 (active)
15,CTATGACA,0.223 (inactive)
16,AAAATGTA,0.166 (inactive)
17,ATTACAAC,0.37 (active)
18,AGAACAGA,0.16 (inactive)
19,GCATGAGC,-0.0712 (inactive)
20,ATCGTGTA,0.407 (active)
21,ACGTAAAT,0.102 (inactive)
22,CCACTAGG,-0.169 (inactive)
23,CCTACAAC,0.21 (inactive)
24,ACCATATG,0.145 (inactive)
25,GCATGGAA,-0.00398 (inactive)
26,CCCTGTAC,0.158 (inactive)

row,Sequence,PBM E-score
1,AGTTGTTA,0.266 (inactive)
2,CCATGATA,0.0656 (inactive)
3,ACTGTAAG,0.147 (inactive)
4,ACTAGCGC,-0.134 (inactive)
5,CTTTGACA,0.223 (inactive)
6,CCGAGCAG,-0.0223 (inactive)
7,CATGACAG,0.151 (inactive)
8,GACACGAC,0.347 (active)
9,ATAGTACG,0.0984 (inactive)
10,ATTATGTG,0.197 (inactive)
11,ATATACAG,0.186 (inactive)
12,CTCGTGTA,0.27 (inactive)
13,TCATCGCA,0.065 (inactive)
14,CGAAGGTC,-0.156 (inactive)
15,ATTTACAG,0.137 (inactive)
16,AACATGCC,0.302 (inactive)
17,AGACATAG,0.164 (inactive)
18,CTGTTAAA,0.108 (inactive)
19,CCCGTTAC,0.0202 (inactive)
20,CGACAACG,0.168 (inactive)
21,AACAACCA,≥ 0.324 (active)
